In all, about 39,000 compounds went through this assay and about 3,300 (8.5%) were called active. This excerpt belongs to a sample that is enriched for actives.
These compounds were tested on HepG2 (assay: cytotoxicity call (relative viability < 0.9)). Conditions: 10 µM.

SMILES | cytotoxicity call
C[C@@H]1CN([C@H](C)CO)C(=O)c2cc(NC(=O)Nc3ccc(C(F)(F)F)cc3)ccc2O[C@@H]1CN(C)Cc1ccc(Oc2ccccc2)cc1 | active
CC(C)Oc1oc(C(=O)NC2CCCCC2)c(-c2ccc(Cl)cc2)c1S(=O)(=O)c1ccc(Cl)cc1 | inactive
CC(C)CC#Cc1cnc2c(c1)C(=O)N([C@H](C)CO)C[C@@H](C)[C@@H](CN(C)S(=O)(=O)c1ccccc1)O2 | inactive
C[C@H](CO)N1C[C@H](C)[C@H](CN(C)Cc2ccc(Oc3ccccc3)cc2)Oc2ccc(NC(=O)Cn3cnnn3)cc2CC1=O | inactive
Cc1ccc(S(=O)(=O)N2C[C@@H](O)COC[C@@H]3O[C@H](CC(=O)NCc4ccc(Cl)c(Cl)c4)CC[C@H]32)cc1 | inactive
C[C@H]1CN([C@@H](C)CO)C(=O)CCCn2nncc2CO[C@@H]1CN(C)C(=O)Nc1ccccc1C(F)(F)F | inactive
C[C@@H]1CCCCO[C@H](CN(C)C(=O)CCCN(C)C)[C@@H](C)CN([C@@H](C)CO)C(=O)c2cc(NC(=O)Nc3ccc(F)cc3)ccc2O1 | inactive
C[C@@H]1CN([C@H](C)CO)S(=O)(=O)c2ccc(C#CC3CC3)cc2O[C@H]1CN(C)Cc1cccc(F)c1 | inactive
C[C@@H]1CN([C@H](C)CO)C(=O)c2cccc(NS(=O)(=O)c3ccc(F)cc3)c2O[C@@H]1CN(C)Cc1ccncc1 | inactive
C[C@@H]1CN([C@H](C)CO)C(=O)c2cccc(NC(=O)Nc3ccc(F)cc3)c2O[C@@H]1CN(C)C(=O)Nc1ccc(C(F)(F)F)cc1 | inactive
C[C@H](CO)N1C[C@H](C)[C@@H](CN(C)C(=O)C2CCCCC2)OCCCC[C@H](C)Oc2ccc(NC(=O)Nc3ccc(C(F)(F)F)cc3)cc2C1=O | inactive
O=C(NCC(=O)N1CCOCC1)c1ccccc1 | inactive
COc1ccc(S(=O)(=O)Nc2ccc3c(c2)C(=O)N([C@H](C)CO)C[C@H](C)[C@H](CN(C)Cc2ccccc2)OCCCC[C@@H](C)O3)cc1 | inactive
CNC(=O)[C@@H](c1ccccc1)N1CCc2cc(OC)c(OC)cc2[C@@H]1CCc1ccc(C(F)(F)F)cc1 | inactive
COc1ccc(S(=O)(=O)N[C@H]2CC[C@H](CC(=O)N3CCN(c4ccccc4)CC3)O[C@@H]2CO)cc1 | inactive
CCCCc1ccc(CC(=O)O)cc1 | active
C[C@H](CO)N1C[C@H](C)[C@H](CN(C)Cc2cccc(C(F)(F)F)c2)Oc2ncc(-c3ccc(F)cc3)cc2C1=O | inactive
COc1ccc([Si](C)(C)[C@@H]2[C@@H](CCO)O[C@]3(C(=O)N(Cc4ccc(N5C(=O)c6cccc7cccc5c67)cc4)c4ccccc43)[C@H]2C)cc1 | active
C[C@@H]1CCCCO[C@@H](CN(C)C(=O)C2CCCCC2)[C@@H](C)CN([C@@H](C)CO)C(=O)c2cc(NC(=O)Nc3ccc(F)cc3)ccc2O1 | inactive
C[C@@H]1CN([C@@H](C)CO)S(=O)(=O)c2ccc(C3=CCCCC3)cc2O[C@@H]1CN(C)Cc1cncnc1 | inactive
CC(C)c1c(O)ccc2c1CCC1C(C)(C)C(=O)CCC21C (stereo unspecified) | inactive
O=C(C[C@H]1CC[C@@H](NS(=O)(=O)c2ccccc2F)[C@H](CO)O1)NCCCN1CCOCC1 | inactive
C[C@@H]1CN([C@H](C)CO)C(=O)Cc2cc(NC(=O)c3ccncc3)ccc2O[C@@H]1CN(C)C(=O)Nc1ccc2c(c1)OCO2 | inactive
O=C1O[C@H](c2ccccc2)[C@H](c2ccccc2)N2[C@H]1[C@@H](C(=O)O)[C@]1(C(=O)Nc3ccc(Cl)cc31)[C@H]2c1ccc(F)cc1 | inactive

SMILES | cytotoxicity call
Cc1noc(C)c1S(=O)(=O)Nc1ccc2c(c1)C(=O)N([C@@H](C)CO)C[C@H](C)[C@@H](CN(C)S(=O)(=O)c1ccc(F)cc1)O2 | inactive
C[C@@H]1CN([C@H](C)CO)C(=O)c2cc(C#Cc3ccc(F)cc3)cnc2O[C@@H]1CN(C)CC1CCOCC1 | inactive
C[C@@H]1CCCCO[C@H](CN(C)Cc2ccc(Cl)c(Cl)c2)[C@H](C)CN([C@@H](C)CO)C(=O)c2cc(NC(=O)Nc3ccc(C(F)(F)F)cc3)ccc2O1 | active
CCS(=O)(=O)N1C[C@]2(C1)CN([C@H](CO)c1c2c2ccc(cc2n1C)OC)S(=O)(=O)c1ccccc1 | inactive
COc1ccc(CN(C)C[C@@H]2Oc3c(NC(=O)CCCCCC(=O)Nc4ccccc4N)cccc3C(=O)N([C@@H](C)CO)C[C@H]2C)cc1 | inactive
Cc1ccc(S(=O)(=O)N(C)C[C@@H]2OCCCC[C@H](C)Oc3ccc(NC(=O)Nc4ccc(C(F)(F)F)cc4)cc3C(=O)N([C@@H](C)CO)C[C@@H]2C)cc1 | inactive
C[C@@H]1CN([C@H](C)CO)S(=O)(=O)c2ccc(Br)cc2O[C@@H]1CN(C)CC1CCOCC1 | inactive
Cc1nsc(-c2ccccc2)n1 | inactive
C[C@@H]1CCCCO[C@@H](CN(C)Cc2ccc(Cl)c(Cl)c2)[C@H](C)CN([C@H](C)CO)C(=O)c2cc(NC(=O)Nc3ccccc3)ccc2O1 | active
C[C@@H]1CN([C@H](C)CO)C(=O)c2cc(NC(=O)Nc3ccc4c(c3)OCO4)ccc2O[C@@H]1CN(C)Cc1ccc(-c2ccccc2)cc1 | active
O=C(C[C@H]1C[C@H]2c3cc(NS(=O)(=O)c4ccc(F)cc4)ccc3O[C@H]2[C@H](CO)O1)NCc1ccccc1 | inactive
C[C@@H]1CCCCO[C@H](CN(C)Cc2ccc(C(F)(F)F)cc2)[C@H](C)CN([C@H](C)CO)C(=O)c2cc(NC(=O)CCC(F)(F)F)ccc2O1 | inactive
Cc1noc(C)c1NC(=O)N(C)C[C@@H]1Oc2c(NC(=O)Nc3ccc(C(F)(F)F)cc3)cccc2C(=O)N([C@@H](C)CO)C[C@H]1C | inactive
COc1cc(CN2CCC(C(=O)N[C@@H](c3ccc(F)cc3)c3ccc4ccccc4n3)CC2)cc(OC)c1 | active
COc1ccc(S(=O)(=O)Nc2ccc3c(c2)CC(=O)N([C@@H](C)CO)C[C@@H](C)[C@@H](CN(C)Cc2ccc(-c4ccccc4)cc2)O3)cc1 | inactive
CC(C)NC(=O)N(C)C[C@@H]1Oc2c(NS(=O)(=O)c3ccccc3)cccc2C(=O)N([C@@H](C)CO)C[C@@H]1C | inactive
CN1C(=O)c2cc(NC(=O)c3ccc(F)cc3)ccc2OC[C@H]2O[C@@H](CC(=O)N3CCOCC3)CC[C@H]21 | inactive
C[C@H]1C[C@@H]2[C@@H](C[C@@H]1C)N[C@@H]1C(=O)NC(=O)N[C@H]1N2C[C@H](O)[C@H](O)[C@H](O)CO | inactive
CC(C)c1ccc(/C=C/C(=O)O)cc1 | inactive
C[C@@H]1CCCCO[C@H](CN(C)S(=O)(=O)c2ccccc2)[C@H](C)CN([C@@H](C)CO)C(=O)c2cc(NC(=O)c3ccccc3)ccc2O1 | inactive
O=C(CCNCCO)c1ccccc1 | inactive
CC(C)CC#Cc1ccc2c(c1)O[C@@H](CN(C)C(=O)c1ccncc1)[C@H](C)CN([C@@H](C)CO)S2(=O)=O | inactive
C[C@@H]1CN([C@H](C)CO)C(=O)c2cccc(NC(=O)c3ccc(-c4nccs4)cc3)c2O[C@@H]1CN(C)CC1CCCCC1 | inactive
C[C@H](CO)N1C[C@H](C)[C@@H](CN(C)Cc2ccc3c(c2)OCCN3C)OCc2ccccc2-c2c(n(C)c3ccccc23)C1=O | inactive

SMILES | cytotoxicity call
C[C@H]1CCCCO[C@@H](CN(C)C(=O)Nc2ccc(C(F)(F)F)cc2)[C@@H](C)CN([C@@H](C)CO)C(=O)c2cc(NS(=O)(=O)c3ccc(Cl)cc3)ccc2O1 | inactive
CC(C)NC(=O)Nc1ccc2c(c1)CC(=O)N([C@@H](C)CO)C[C@H](C)[C@@H](CN(C)S(=O)(=O)c1ccc(Cl)cc1)O2 | inactive
C[C@@H]1CN([C@@H](C)CO)C(=O)c2cc(NS(=O)(=O)c3ccc(Cl)cc3)ccc2O[C@@H](C)CCCCO[C@@H]1CN(C)C(=O)Nc1ccc(F)cc1 | inactive
COc1ccc(NC(=O)Nc2ccc3c(c2)C(=O)N([C@@H](C)CO)C[C@@H](C)[C@H](CN(C)Cc2ccc(C(F)(F)F)cc2)OCCCC[C@@H](C)O3)cc1 | active
C[C@@H]1CCCCO[C@H](CN(C)C(=O)Nc2ccccc2)[C@H](C)CN([C@@H](C)CO)C(=O)c2cc(NS(=O)(=O)c3ccc(Cl)cc3)ccc2O1 | inactive
C[C@H](CO)N1C[C@H](C)[C@@H](CN(C)C(=O)NC2CCCCC2)Oc2c(NC(=O)c3cnccn3)cccc2C1=O | inactive
C=C[C@](C)(O)CCC[C@H](C)CCC[C@H](C)CCCC(C)C | inactive
COc1ccc([C@@H]([C@H](Cc2ccccc2)OC(C)=O)N2C[C@@H](CC(=O)N(C)C)[C@H]3[C@@H]([C@@H]2Cc2ccccc2)N(C)O[C@@H]3c2ccccc2)cc1 | active
COc1ccc(S(=O)(=O)Nc2ccc3c(c2)CC(=O)N([C@H](C)CO)C[C@@H](C)[C@@H](CN(C)C(=O)Nc2c(C)noc2C)O3)cc1 | inactive
COC(=O)[C@@H](Cc1ccc(-n2cc(COc3ccccc3/C=C(C)/C=C/C(=O)NO)nn2)cc1)N1CC2=CCCC=C[C@@H]2[C@H]1[C@H](O)Cc1ccccc1 | active
NC1CCCCC1N.O=C1[O][Pt][O]C1=O (stereo unspecified) | active
C=CC(C)(O)CCC=C(C)CCC=C(C)C (stereo unspecified) | active
C[C@@H]1CCCCO[C@H](CN(C)Cc2ccc(C(=O)O)cc2)[C@H](C)CN([C@H](C)CO)C(=O)c2cc(NC(=O)Nc3ccc4c(c3)OCO4)ccc2O1 | inactive
C[C@H]1CCCCO[C@H](CN(C)Cc2ccccc2)[C@@H](C)CN([C@@H](C)CO)C(=O)c2cc(NS(=O)(=O)c3cccs3)ccc2O1 | inactive
COc1ccc(NC(=O)Nc2ccc3c(c2)CC(=O)N([C@H](C)CO)C[C@H](C)[C@H](CN(C)Cc2ccc(Cl)c(Cl)c2)O3)cc1 | active
Cc1noc(C)c1NC(=O)Nc1ccc2c(c1)CC(=O)N([C@@H](C)CO)C[C@H](C)[C@@H](CN(C)S(=O)(=O)c1c(C)noc1C)O2 | inactive
C[C@@H]1CCCCO[C@H](CN(C)C(=O)C2CCCCC2)[C@H](C)CN([C@@H](C)CO)C(=O)c2cc(NC(=O)Cc3ccccc3)ccc2O1 | inactive
C[C@H]1CN([C@@H](C)CO)C(=O)c2cc(C#CCc3ccccc3)cnc2O[C@@H]1CN(C)C(=O)Cc1cccnc1 | inactive
O=C(C[C@H]1CC[C@@H]2[C@H](COC[C@@H](O)CN2S(=O)(=O)c2ccccc2F)O1)NCc1ccccc1Cl | inactive
CC(C)(C(=O)O)c1ccc([C@@H](O)CCCN2CCC(C(O)(c3ccccc3)c3ccccc3)CC2)cc1 | inactive
C[C@@H]1CN([C@@H](C)CO)C(=O)c2cc(NC(=O)NC3CCCCC3)ccc2O[C@@H]1CN(C)Cc1ccc(-c2ccccc2)cc1 | active
COc1ccc(S(=O)(=O)N(C)C[C@H]2Oc3ccc(NC(=O)CCC(F)(F)F)cc3CC(=O)N([C@@H](C)CO)C[C@H]2C)cc1 | inactive
O=C(NO)c1cn(CC(=O)N2CCC3(CC2)C(=O)NCN3c2ccccc2)nn1 | inactive

From the antibiotic and cytotoxicity screens of Wong et al. (2023)
